Assay results from PubChem BioAssay (NCI).
The panel holds about 83,000 compounds, 20% with a hit somewhere; the sample as a whole holds those more often.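 Each cell line was grown in a 96-well plate and treated with one concentration of compound for 48 hours. Values below 10 were considered active.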 Active and inactive are the calls of the source.

Columns and labels:
Assay in all cases: NCI-60 one-dose screen, 48 h (100 = growth as untreated, 0 = no growth, -100 = all killed)
SK-MEL-2 melanoma = details: 10 µM unless noted
EKVX NSCLC = details: 10 µM unless noted
SN12C renal = details: 10 µM unless noted
UO-31 renal = details: 10 µM unless noted
TK-10 renal = details: 10 µM unless noted
ACHN renal = details: 10 µM unless noted
CAKI-1 renal = details: 10 µM
CCRF-CEM leukemia = details: 10 µM unless noted
MOLT-4 leukemia = details: 10 µM unless noted
SR leukemia = details: 10 µM unless noted
RPMI-8226 leukemia = details: 10 µM unless noted
OVCAR-8 ovarian = details: 10 µM unless noted
OVCAR-5 ovarian = details: 10 µM unless noted
OVCAR-4 ovarian = details: 10 µM unless noted
SK-OV-3 ovarian = details: 10 µM unless noted
IGROV1 ovarian = details: 10 µM unless noted
OVCAR-3 ovarian = details: 10 µM unless noted
HS 578T breast = details: 10 µM unless noted
NCI/ADR-RES ovarian = details: 10 µM unless noted

Measured: growth

CCNC(=O)Oc1ccc(/C(=C(/C)c2ccccc2)c2ccc(OCCN3CCCC3)cc2)cc1
inactive: SK-MEL-2 melanoma 93.3% | EKVX NSCLC 77.3% | SN12C renal 78.2% | UO-31 renal 61% | TK-10 renal 102% | ACHN renal 86% | CAKI-1 renal 79.9% | CCRF-CEM leukemia 64% | MOLT-4 leukemia 51.7% | SR leukemia 32.3% | RPMI-8226 leukemia 33% | OVCAR-8 ovarian 89.5% | OVCAR-5 ovarian 82.3% | OVCAR-4 ovarian 81.7% | SK-OV-3 ovarian 95.8% | IGROV1 ovarian 80.5% | OVCAR-3 ovarian 76.6% | HS 578T breast 78.4% | NCI/ADR-RES ovarian 76.3%

O=C(COc1ccc(C2SCC(=O)N2c2ccc(F)cc2)cc1)c1ccccc1 (configuration not stated)
inactive: SK-MEL-2 melanoma 99.8% | EKVX NSCLC 86.9% | SN12C renal 97.1% | UO-31 renal 78.6% | TK-10 renal 131% | ACHN renal 95.6% | CAKI-1 renal 66% | CCRF-CEM leukemia 95.8% | MOLT-4 leukemia 92.5% | SR leukemia 65.1% | RPMI-8226 leukemia 87.4% | OVCAR-8 ovarian 94.4% | OVCAR-5 ovarian 107% | OVCAR-4 ovarian 110% | SK-OV-3 ovarian 112% | IGROV1 ovarian 86.2% | OVCAR-3 ovarian 114% | HS 578T breast 96.7% | NCI/ADR-RES ovarian 94.2%

CN1CCN(c2ccc3c(c2)nc(NNC(=O)c2ccncn2)c2cccn23)CC1
active: CAKI-1 renal 6.41%
inactive: SK-MEL-2 melanoma 31.5% | EKVX NSCLC 22.4% | SN12C renal 29.1% | UO-31 renal 13% | TK-10 renal 43.1% | ACHN renal 12.5% | CCRF-CEM leukemia 15.3% | MOLT-4 leukemia 10.4% | SR leukemia 14.9% | RPMI-8226 leukemia 24.5% | OVCAR-8 ovarian 21.8% | OVCAR-5 ovarian 54% | OVCAR-4 ovarian 36.4% | SK-OV-3 ovarian 25% | IGROV1 ovarian 22.4% | OVCAR-3 ovarian 38% | HS 578T breast 71.3% | NCI/ADR-RES ovarian 18.8%

COc1cc(CNC(=O)Cc2ccccc2[N+](=O)[O-])ccc1OCC(=O)NO
inactive: SK-MEL-2 melanoma 104% | EKVX NSCLC 100% | SN12C renal 99.5% | UO-31 renal 83.1% | TK-10 renal 122% | ACHN renal 103% | CAKI-1 renal 90.4% | CCRF-CEM leukemia 102% | MOLT-4 leukemia 107% | SR leukemia 97.4% | RPMI-8226 leukemia 118% | OVCAR-8 ovarian 101% | OVCAR-5 ovarian 104% | OVCAR-4 ovarian 116% | SK-OV-3 ovarian 107% | IGROV1 ovarian 108% | OVCAR-3 ovarian 126% | HS 578T breast 108% | NCI/ADR-RES ovarian 106%

Brc1cccc(/C=N/Nc2nc(N/N=C/c3cccc(Br)c3)nc(N3CCOCC3)n2)c1
inactive: EKVX NSCLC 49% | SN12C renal 44.2% | UO-31 renal 25.5% | TK-10 renal 66.8% | ACHN renal 26.3% | CAKI-1 renal 15.4% | CCRF-CEM leukemia 21% | MOLT-4 leukemia 10.2% | RPMI-8226 leukemia 34.2% | OVCAR-8 ovarian 37.4% | OVCAR-5 ovarian 72.4% | OVCAR-4 ovarian 54.2% | SK-OV-3 ovarian 92.9% | IGROV1 ovarian 42.8% | OVCAR-3 ovarian 42.4% | HS 578T breast 66.2% | NCI/ADR-RES ovarian 41.8%
active: SK-MEL-2 melanoma 2.64% | SR leukemia 7.93%

O=C(Nc1cccc(Cl)c1)Nc1nc2ccc([N+](=O)[O-])cc2s1
inactive: EKVX NSCLC 10% | OVCAR-5 ovarian 26.5% | IGROV1 ovarian 14.8%
active: SK-MEL-2 melanoma -24.1% | SN12C renal 4.02% | UO-31 renal 7.26% | TK-10 renal -2.79% | ACHN renal 5.59% | CAKI-1 renal 3.38% | CCRF-CEM leukemia 9.48% | MOLT-4 leukemia 2.36% | SR leukemia 2.1% | RPMI-8226 leukemia 3.45% | OVCAR-8 ovarian 7.34% | OVCAR-4 ovarian 4.33% | SK-OV-3 ovarian -1.18% | OVCAR-3 ovarian 9.51% | HS 578T breast -5.35% | NCI/ADR-RES ovarian 2.96%

CCN1C(=O)N(CC)C2SC(N/N=C/C=C/c3ccccc3OC)=NC21 (configuration not stated)
inactive: SK-MEL-2 melanoma 51.5% | EKVX NSCLC 46.8% | SN12C renal 28.6% | UO-31 renal 40.2% | TK-10 renal 52.1% | ACHN renal 29.9% | CAKI-1 renal 46.7% | CCRF-CEM leukemia 11.3% | MOLT-4 leukemia 16.9% | SR leukemia 27.5% | RPMI-8226 leukemia 14.3% | OVCAR-8 ovarian 22.3% | OVCAR-5 ovarian 37.7% | OVCAR-4 ovarian 68.6% | SK-OV-3 ovarian 52.8% | IGROV1 ovarian 21.4% | HS 578T breast 27.1% | NCI/ADR-RES ovarian 11.9%
active: OVCAR-3 ovarian -39.6%

COc1ccc(Cn2cc3c(c2-c2cc(OC)c(OC)c(OC)c2)CCCc2cnoc2-3)cc1N
inactive: SK-MEL-2 melanoma 55.4% | EKVX NSCLC 46.6% | SN12C renal 40.5% | UO-31 renal 38.2% | TK-10 renal 78.9% | ACHN renal 40.1% | CAKI-1 renal 31.5% | CCRF-CEM leukemia 15.5% | MOLT-4 leukemia 17.4% | SR leukemia 18% | RPMI-8226 leukemia 19.9% | OVCAR-8 ovarian 47.3% | OVCAR-5 ovarian 38.2% | OVCAR-4 ovarian 80.9% | SK-OV-3 ovarian 65.6% | IGROV1 ovarian 35.2% | HS 578T breast 13% | NCI/ADR-RES ovarian 15.5%
active: OVCAR-3 ovarian 7.33%
